Inconclusive results are not listed. Active and inactive are the calls of the source. The call rests on the fitted dose curve.
Assay: qHTS assay for small molecule agonists of the antioxidant response element (ARE) signaling pathway - cell viability counter screen (AID 743203); further: nearly all actives have a fitted effect of over 55% in size
Conditions: ARE-bla HepG2 viability, CellTiter-Glo luminescence, 16 h; series mostly up to 73.3 µM; viability change, negative = cytotoxic: at the top concentration
Excerpt: National Center for Advancing Translational Sciences [NCATS]
NIH Chemical Genomics Center [NCGC]
U.S. Environmental Protection Agency [EPA]
National Institutes of Environmental Health Sciences [NIEHS]
National Toxicology Program [NTP]
U.S. Food and Drug Administration [FDA]
Oxidative stress has been implicated in the pathogenesis of a variety of diseases ranging from cancer to neurodegeneration. The antioxidant response element (ARE) signaling pathway plays an important role in the amelioration of oxidative stress. The CellSensor ARE-bla HepG2 cell line (Invitrogen) can be used for analyzing the Nrf2/antioxidant response signaling pathway. Nrf2 (NF-E2-related factor 2) and Nrf1 are transcription factors that bind to AREs and activate these genes. The CellSensor ARE-bla Hep G2 cell line contains a beta-lactamase reporter gene under control of the Antioxidant Response Element (ARE) stably integrated into HepG2 cells. The activation of the report gene under culture conditions can be detected by fluorescence intensity. This cell line has been used to screen the Tox21 10K compound library to identify agonists that induce oxidative stress. The cytotoxicity of the Tox21 compound library against the ARE-bla cell line was tested in parallel by measuring the cell viability using CellTiter-Glo assay (Promega, Madison, WI) in the same wells.
Tox21 Assay Protocol Summary:
ARE-bla HepG2 cells were dispensed at 2,000 cells/5 ul/well in 1536-well white wall/solid bottom plates using a Multidrop Combi (ThermoFisher Scientific, Waltham, MA) dispenser. After the assay plates were incubated at 37C/5% CO2 for 5 hrs, 23 nL of compounds dissolved in DMSO, positive controls or DMSO only was transferred to the assay plate by a pintool work station (Kalypsys, San Diego, CA). The plates were incubated at 37C/5% CO2 for 16 hrs, followed by addition of 4 ul/well of CellTiter-Glo reagent into the assay plates using a Flying Reagent Dispenser (Aurora Discovery, San Diego, CA). After 30 min incubation at room temperature, the luminescence intensity in the assay plates was measured using a ViewLux (PerkinElmer, Shelton, CT) plate reader.
On the % scale 0 is the no-effect control and ±100 the full control effect.

SMILES	viability change, negative = cytotoxic
CC1(C)CC(O)CC(C)(C)N1[O]	0.407% (inactive)
CC(C)(C)c1ccc(CCC=O)cc1	4.76% (inactive)
Cc1ccc(S(=O)(=O)NC(=O)NC2CCCC2)cc1	-1.08% (inactive)
Clc1cc(Cl)c2c(c1)N=C1CCCCCN1C2	-9.2% (inactive)
COC=O	-4.87% [at 8.36 µM] (inactive)
CCOC(C)OCC	-5.43% (inactive)
CCCCCCCCCCCCCCCCC(=O)O	-2.79% (inactive)
CCc1cnc(C(=O)O)c(C(=O)O)c1	1.49% [at 94.8 µM] (inactive)
C=CC(C)(O)CC/C=C(/C)CCC=C(C)C (stereo not given)	-0.874% (inactive)
CCc1ccc(C(=O)C(C)CN2CCCCC2)cc1 (stereo not given)	9.45% (inactive)
OCCOc1cccc(OCCO)c1	0.1% (inactive)
CCOC(OCC)OCC	8.4% (inactive)
COc1ccc(/C=C/S(=O)(=O)NC(=O)c2ccc(C)cc2Cl)cc1	-3.96% (inactive)
O=P(c1ccccc1)(c1ccccc1)c1ccccc1	13% (inactive)
Clc1ccccc1-c1nc(-c2ccncc2)no1	-0.132% (inactive)
COc1ccc(C(=O)Nc2ccccc2)cc1[N+](=O)[O-]	3.82% [at 94.8 µM] (inactive)
O=C1CCCN1CCO	-9.57% (inactive)
NC(=O)c1ccccc1	-0.267% [at 94.8 µM] (inactive)
O=C(N[C@@H](Cc1ccccc1)[C@@H](O)C(=O)N1C[C@@H](O)[C@@H](O)C1)c1cc2cc(Cl)ccc2[nH]1	-9.63% (inactive)
CC1(C)CC(=O)CC(C)(C)N1	1.42% (inactive)

SMILES	viability change, negative = cytotoxic
CC(=O)Oc1cccc2c1C(=O)c1c(OC(C)=O)cc(C(=O)O)cc1C2=O	-3.67% (inactive)
COC(=O)/C=C/C(C)=C\C=C\C(C)=C\C=C\C=C(C)\C=C\C=C(C)\C=C\C(=O)O	-19.7% (inactive)
C/C(=C(\CCO)SS/C(CCO)=C(\C)N(C=O)Cc1cnc(C)nc1N)N(C=O)Cc1cnc(C)nc1N	9.2% (inactive)
O=Cc1ccc(Cl)c([N+](=O)[O-])c1	-12.2% (inactive)
Cc1cc(SC2=C(O)C[C@@](CCc3ccc(N)cc3)(C(C)C)OC2=O)c(C(C)(C)C)cc1CO	7.43% (inactive)
CCCCCCCCCCCCCCCCN	7.85% (inactive)
CCCCCCC/C=C/C=O	-21.2% (inactive)
O=C(O)c1cccc(C(=O)O)c1C(=O)O	11.7% [at 94.8 µM] (inactive)
CCCCCCCCNC	-18.2% (inactive)
CCOC(=O)CC(O)(CC(=O)OCC)C(=O)OCC	-1.17% (inactive)
O=C(O)COCC(=O)O	-0.592% [at 94.8 µM] (inactive)
Cc1cc(C)n(CO)n1	-4.47% (inactive)
CCc1c(C)[nH]c2c1C(=O)C(CN1CCOCC1)CC2 (stereo not given)	10.7% (inactive)
FC(F)(Cl)C(F)(Cl)Cl	-0.391% (inactive)
CCC[Si](OC)(OC)OC	-0.224% (inactive)
CC(C(=O)O)c1ccc(/C=C2\CCCCC2=O)cc1 (stereo not given)	15.1% (inactive)
O=C(Nc1ccccc1)c1cc([N+](=O)[O-])ccc1Cl	-2.01% (inactive)
C(/C=C/C=C/Nc1ccccc1)=Nc1ccccc1	3.65% (inactive)
CCCCC(CC)COCCC#N (stereo not given)	-6.11% (inactive)
C=CC(C)CCC=C(C)C (stereo not given)	6.54% (inactive)

Reference: PubChem BioAssay (Tox21)
